# Like-named read-outs stand apart in the source and are kept apart here.
# Legend:
# [1] = system: IKBKE; conditions: read-out: apparent Kd, n = 1
# [2] = system: NUAK1; conditions: read-out: apparent Kd, n = 1
# [3] = compound concentrations:100 nM and 1000 nM (sheet 'Lestaurtinib' of Supplementary Table 1),run:Lestaurtinib_02364_R2,Plate:MR002
# [4] = compound concentrations:100 nM and 1000 nM (sheet 'Lestaurtinib' of Supplementary Table 1),run:Lestaurtinib_02364_R3,Plate:MR002
# [5] = compound concentrations:100 nM and 1000 nM (sheet 'Lestaurtinib' of Supplementary Table 1),run:Lestaurtinib_02367_R1,Plate:MR003
# [6] = compound concentrations:100 nM and 1000 nM (sheet 'Lestaurtinib' of Supplementary Table 1),run:Lestaurtinib_02381_R1,Plate:MR004
# [7] = compound concentrations:100 nM and 1000 nM (sheet 'Lestaurtinib' of Supplementary Table 1),run:Lestaurtinib_02437_R1,Plate:MR007
# [8] = compound concentrations:100 nM and 1000 nM (sheet 'Lestaurtinib' of Supplementary Table 1),run:Lestaurtinib_02437_R2,Plate:MR007
# [9] = compound concentrations:100 nM and 1000 nM (sheet 'Lestaurtinib' of Supplementary Table 1),run:Lestaurtinib_02438_R1,Plate:MR008
# [10] = compound concentrations:100 nM and 1000 nM (sheet 'Lestaurtinib' of Supplementary Table 1),run:Lestaurtinib_02438_R2,Plate:MR008
# [11] = compound concentrations:100 nM and 1000 nM (sheet 'Lestaurtinib' of Supplementary Table 1),run:Lestaurtinib_02443_R2,Plate:MR009
# [12] = compound concentrations:100 nM and 1000 nM (sheet 'Lestaurtinib' of Supplementary Table 1),run:Lestaurtinib_02482_R1,Plate:MR011
# [13] = compound concentrations:100 nM and 1000 nM (sheet 'Lestaurtinib' of Supplementary Table 1),run:Lestaurtinib_02482_R3,Plate:MR011
# [14] = compound concentrations:100 nM and 1000 nM (sheet 'Lestaurtinib' of Supplementary Table 1),run:Lestaurtinib_02487_R2,Plate:MR012
substance,measurement,setting,value
Lestaurtinib,potency estimated from few doses,"[1]; compound concentrations:100 nM and 1000 nM (sheet 'Lestaurtinib' of Supplementary Table 1),run:Lestaurtinib_02364_R1,Plate:MR002",0.769 µM
same,potency estimated from few doses,[1]; [3],0.896 µM
same,potency estimated from few doses,[1]; [4],0.647 µM
same,potency estimated from few doses,[1]; [5],0.711 µM
same,potency estimated from few doses,"[1]; compound concentrations:100 nM and 1000 nM (sheet 'Lestaurtinib' of Supplementary Table 1),run:Lestaurtinib_02367_R2,Plate:MR003",0.972 µM
same,potency estimated from few doses,[1]; [6],0.695 µM
same,potency estimated from few doses,"[1]; compound concentrations:100 nM and 1000 nM (sheet 'Lestaurtinib' of Supplementary Table 1),run:Lestaurtinib_02381_R2,Plate:MR004",0.551 µM
same,potency estimated from few doses,"[1]; compound concentrations:100 nM and 1000 nM (sheet 'Lestaurtinib' of Supplementary Table 1),run:Lestaurtinib_02381_R3,Plate:MR004",0.713 µM
same,potency estimated from few doses,"[1]; compound concentrations:100 nM and 1000 nM (sheet 'Lestaurtinib' of Supplementary Table 1),run:Lestaurtinib_02407_R3,Plate:MR005",0.883 µM
same,potency estimated from few doses,"[1]; compound concentrations:100 nM and 1000 nM (sheet 'Lestaurtinib' of Supplementary Table 1),run:Lestaurtinib_02422_R3,Plate:MR006",0.976 µM
same,potency estimated from few doses,[1]; [7],0.554 µM
same,potency estimated from few doses,[1]; [8],0.807 µM
same,potency estimated from few doses,"[1]; compound concentrations:100 nM and 1000 nM (sheet 'Lestaurtinib' of Supplementary Table 1),run:Lestaurtinib_02437_R3,Plate:MR007",0.0712 µM
same,potency estimated from few doses,[1]; [9],0.861 µM
same,potency estimated from few doses,[1]; [10],0.834 µM
same,potency estimated from few doses,"[1]; compound concentrations:100 nM and 1000 nM (sheet 'Lestaurtinib' of Supplementary Table 1),run:Lestaurtinib_02443_R1,Plate:MR009",0.745 µM
same,potency estimated from few doses,[1]; [11],0.713 µM
same,potency estimated from few doses,[1]; [12],1.13 µM
same,potency estimated from few doses,[1]; [13],0.627 µM
same,potency estimated from few doses,[1]; [14],1.15 µM
same,potency estimated from few doses,"[1]; compound concentrations:100 nM and 1000 nM (sheet 'Lestaurtinib' of Supplementary Table 1),run:Lestaurtinib_02487_R3,Plate:MR012",0.756 µM
same,potency estimated from few doses,"[1]; compound concentrations:100 nM and 1000 nM (sheet 'Lestaurtinib' of Supplementary Table 1),run:Lestaurtinib_02496_R1,Plate:MR013",0.71 µM
same,potency estimated from few doses,"[1]; compound concentrations:100 nM and 1000 nM (sheet 'Lestaurtinib' of Supplementary Table 1),run:Lestaurtinib_02496_R2,Plate:MR013",0.695 µM
same,potency estimated from few doses,"[1]; compound concentrations:100 nM and 1000 nM (sheet 'Lestaurtinib' of Supplementary Table 1),run:Lestaurtinib_02566_R1,Plate:MR014",0.877 µM
same,potency estimated from few doses,"[1]; compound concentrations:100 nM and 1000 nM (sheet 'Lestaurtinib' of Supplementary Table 1),run:Lestaurtinib_02572_R1,Plate:MR015",0.756 µM
same,potency estimated from few doses,"[1]; compound concentrations:100 nM and 1000 nM (sheet 'Lestaurtinib' of Supplementary Table 1),run:Lestaurtinib_02572_R2,Plate:MR015",0.857 µM
same,potency estimated from few doses,"[1]; compound concentrations:100 nM and 1000 nM (sheet 'Lestaurtinib' of Supplementary Table 1),run:Lestaurtinib_02572_R3,Plate:MR015",0.855 µM
same,potency estimated from few doses,"[1]; compound concentrations:100 nM and 1000 nM (sheet 'Lestaurtinib' of Supplementary Table 1),run:Lestaurtinib_02577_R1,Plate:MR016",0.799 µM
same,potency estimated from few doses,"[1]; compound concentrations:100 nM and 1000 nM (sheet 'Lestaurtinib' of Supplementary Table 1),run:Lestaurtinib_02577_R2,Plate:MR016",0.785 µM
same,potency estimated from few doses,"[1]; compound concentrations:100 nM and 1000 nM (sheet 'Lestaurtinib' of Supplementary Table 1),run:Lestaurtinib_02577_R3,Plate:MR016",0.713 µM
same,potency estimated from few doses,"[1]; compound concentrations:100 nM and 1000 nM (sheet 'Lestaurtinib' of Supplementary Table 1),run:Lestaurtinib_02584_R2,Plate:MR017",0.744 µM
same,potency estimated from few doses,"[1]; compound concentrations:100 nM and 1000 nM (sheet 'Lestaurtinib' of Supplementary Table 1),run:Lestaurtinib_02584_R3,Plate:MR017",0.935 µM
same,potency estimated from few doses,"[1]; compound concentrations:100 nM and 1000 nM (sheet 'Lestaurtinib' of Supplementary Table 1),run:Lestaurtinib_02601_R3,Plate:MR018",0.796 µM
same,potency estimated from few doses,"[1]; compound concentrations:100 nM and 1000 nM (sheet 'Lestaurtinib' of Supplementary Table 1),run:Lestaurtinib_02606_R1,Plate:MR019",0.995 µM
same,potency estimated from few doses,"[1]; compound concentrations:100 nM and 1000 nM (sheet 'Lestaurtinib' of Supplementary Table 1),run:Lestaurtinib_02624_R2,Plate:MR020",0.729 µM
same,potency estimated from few doses,"[1]; compound concentrations:100 nM and 1000 nM (sheet 'Lestaurtinib' of Supplementary Table 1),run:Lestaurtinib_02624_R3,Plate:MR020",0.787 µM
same,potency estimated from few doses,"[1]; compound concentrations:100 nM and 1000 nM (sheet 'Lestaurtinib' of Supplementary Table 1),run:Lestaurtinib_02724_R1,Plate:MR021",0.731 µM
same,potency estimated from few doses,"[1]; compound concentrations:100 nM and 1000 nM (sheet 'Lestaurtinib' of Supplementary Table 1),run:Lestaurtinib_02724_R2,Plate:MR021",0.809 µM
same,potency estimated from few doses,"[1]; compound concentrations:100 nM and 1000 nM (sheet 'Lestaurtinib' of Supplementary Table 1),run:Lestaurtinib_02724_R3,Plate:MR021",0.582 µM
same,potency estimated from few doses,"[1]; compound concentrations:100 nM and 1000 nM (sheet 'Lestaurtinib' of Supplementary Table 1),run:Lestaurtinib_02741_R1,Plate:MR023",0.782 µM
same,potency estimated from few doses,"[1]; compound concentrations:100 nM and 1000 nM (sheet 'Lestaurtinib' of Supplementary Table 1),run:Lestaurtinib_02741_R2,Plate:MR023",0.81 µM
same,potency estimated from few doses,"[1]; compound concentrations:100 nM and 1000 nM (sheet 'Lestaurtinib' of Supplementary Table 1),run:Lestaurtinib_02741_R3,Plate:MR023",0.965 µM
same,potency estimated from few doses,"[1]; compound concentrations:100 nM and 1000 nM (sheet 'Lestaurtinib' of Supplementary Table 1),run:Lestaurtinib_02748_R1,Plate:MR024",0.505 µM
same,potency estimated from few doses,"[1]; compound concentrations:100 nM and 1000 nM (sheet 'Lestaurtinib' of Supplementary Table 1),run:Lestaurtinib_02748_R3,Plate:MR024",0.81 µM
same,potency estimated from few doses,"[1]; compound concentrations:100 nM and 1000 nM (sheet 'Lestaurtinib' of Supplementary Table 1),run:Lestaurtinib_02752_R1,Plate:MR025",0.783 µM
same,potency estimated from few doses,"[1]; compound concentrations:100 nM and 1000 nM (sheet 'Lestaurtinib' of Supplementary Table 1),run:Lestaurtinib_02752_R2,Plate:MR025",0.786 µM
same,potency estimated from few doses,"[1]; compound concentrations:100 nM and 1000 nM (sheet 'Lestaurtinib' of Supplementary Table 1),run:Lestaurtinib_02752_R3,Plate:MR025",0.596 µM
same,potency estimated from few doses,"[1]; compound concentrations:100 nM and 1000 nM (sheet 'Lestaurtinib' of Supplementary Table 1),run:Lestaurtinib_02765_R1,Plate:MR026",0.86 µM
same,potency estimated from few doses,"[1]; compound concentrations:100 nM and 1000 nM (sheet 'Lestaurtinib' of Supplementary Table 1),run:Lestaurtinib_02765_R3,Plate:MR026",0.731 µM
same,potency estimated from few doses,"[1]; compound concentrations:100 nM and 1000 nM (sheet 'Lestaurtinib' of Supplementary Table 1),run:Lestaurtinib_02768_R1,Plate:MR028",0.686 µM
same,potency estimated from few doses,"[1]; compound concentrations:100 nM and 1000 nM (sheet 'Lestaurtinib' of Supplementary Table 1),run:Lestaurtinib_02768_R2,Plate:MR028",0.82 µM
same,potency estimated from few doses,"[1]; compound concentrations:100 nM and 1000 nM (sheet 'Lestaurtinib' of Supplementary Table 1),run:Lestaurtinib_02768_R3,Plate:MR028",0.628 µM
same,potency estimated from few doses,"[1]; compound concentrations:100 nM and 1000 nM (sheet 'Lestaurtinib' of Supplementary Table 1),run:Lestaurtinib_02795_R1,Plate:MR022",0.874 µM
same,potency estimated from few doses,"[1]; compound concentrations:100 nM and 1000 nM (sheet 'Lestaurtinib' of Supplementary Table 1),run:Lestaurtinib_02795_R3,Plate:MR022",1.21 µM
same,potency estimated from few doses,"[1]; compound concentrations:100 nM and 1000 nM (sheet 'Lestaurtinib' of Supplementary Table 1),run:Lestaurtinib_02802_R3,Plate:MR029",0.831 µM
same,potency estimated from few doses,"[1]; compound concentrations:100 nM and 1000 nM (sheet 'Lestaurtinib' of Supplementary Table 1),run:Lestaurtinib_02896_R1,Plate:MR030",0.749 µM
same,potency estimated from few doses,"[1]; compound concentrations:100 nM and 1000 nM (sheet 'Lestaurtinib' of Supplementary Table 1),run:Lestaurtinib_02896_R3,Plate:MR030",0.608 µM
same,potency estimated from few doses,"[1]; compound concentrations:100 nM and 1000 nM (sheet 'Lestaurtinib' of Supplementary Table 1),run:Lestaurtinib_03172_R2,Plate:MR031",0.814 µM
same,potency estimated from few doses,"[1]; compound concentrations:100 nM and 1000 nM (sheet 'Lestaurtinib' of Supplementary Table 1),run:Lestaurtinib_03172_R3,Plate:MR031",0.662 µM
same,potency estimated from few doses,"[1]; compound concentrations:100 nM and 1000 nM (sheet 'Lestaurtinib' of Supplementary Table 1),run:Lestaurtinib_03252_R1,Plate:MR032",0.804 µM
same,potency estimated from few doses,"[1]; compound concentrations:100 nM and 1000 nM (sheet 'Lestaurtinib' of Supplementary Table 1),run:Lestaurtinib_03260_R1,Plate:MR033",1.21 µM
same,potency estimated from few doses,"[1]; compound concentrations:100 nM and 1000 nM (sheet 'Lestaurtinib' of Supplementary Table 1),run:Lestaurtinib_03260_R3,Plate:MR033",0.943 µM
same,potency estimated from few doses,"[2]; compound concentrations:100 nM and 1000 nM (sheet 'Lestaurtinib' of Supplementary Table 1),run:Lestaurtinib_02339_R1,Plate:MR001",0.0945 µM
same,potency estimated from few doses,"[2]; compound concentrations:100 nM and 1000 nM (sheet 'Lestaurtinib' of Supplementary Table 1),run:Lestaurtinib_02339_R2,Plate:MR001",0.0556 µM
same,potency estimated from few doses,[2]; [3],0.0623 µM
same,potency estimated from few doses,[2]; [4],0.0661 µM
same,potency estimated from few doses,[2]; [5],0.0513 µM
same,potency estimated from few doses,"[2]; compound concentrations:100 nM and 1000 nM (sheet 'Lestaurtinib' of Supplementary Table 1),run:Lestaurtinib_02367_R3,Plate:MR003",0.078 µM
same,potency estimated from few doses,[2]; [6],0.0859 µM
same,potency estimated from few doses,"[2]; compound concentrations:100 nM and 1000 nM (sheet 'Lestaurtinib' of Supplementary Table 1),run:Lestaurtinib_02407_R1,Plate:MR005",0.124 µM
same,potency estimated from few doses,"[2]; compound concentrations:100 nM and 1000 nM (sheet 'Lestaurtinib' of Supplementary Table 1),run:Lestaurtinib_02407_R2,Plate:MR005",0.2 µM
same,potency estimated from few doses,"[2]; compound concentrations:100 nM and 1000 nM (sheet 'Lestaurtinib' of Supplementary Table 1),run:Lestaurtinib_02422_R1,Plate:MR006",0.0695 µM
same,potency estimated from few doses,[2]; [7],0.0898 µM
same,potency estimated from few doses,[2]; [8],0.113 µM
same,potency estimated from few doses,[2]; [9],0.0943 µM
same,potency estimated from few doses,[2]; [10],0.0825 µM
same,potency estimated from few doses,[2]; [11],0.163 µM
same,potency estimated from few doses,"[2]; compound concentrations:100 nM and 1000 nM (sheet 'Lestaurtinib' of Supplementary Table 1),run:Lestaurtinib_02473_R1,Plate:MR010",0.093 µM
same,potency estimated from few doses,"[2]; compound concentrations:100 nM and 1000 nM (sheet 'Lestaurtinib' of Supplementary Table 1),run:Lestaurtinib_02473_R2,Plate:MR010",0.0568 µM
same,potency estimated from few doses,[2]; [12],0.115 µM
same,potency estimated from few doses,"[2]; compound concentrations:100 nM and 1000 nM (sheet 'Lestaurtinib' of Supplementary Table 1),run:Lestaurtinib_02482_R2,Plate:MR011",0.0744 µM
same,potency estimated from few doses,[2]; [13],0.0873 µM
same,potency estimated from few doses,"[2]; compound concentrations:100 nM and 1000 nM (sheet 'Lestaurtinib' of Supplementary Table 1),run:Lestaurtinib_02487_R1,Plate:MR012",0.0604 µM
same,potency estimated from few doses,[2]; [14],0.0997 µM

# Source: PMC11062922 (Nature Chemical Biology, 2023)
